For 23 molecules, activation results are on record in PubChem BioAssay (NCATS).

Where “and” joins values, the source holds several entries; their conditions need not be identical. Identical values can stand only once. Results filed as inconclusive are left out. Values without a mark were called inactive. Calls follow the shape of the dose curve; as a rule, active = well fitted curve in the direction sought with a large enough effect in the signal ratio, with a control signal flat; inconclusive = small, poorly fitted or top-dose-only effect, or effect the other way, or a change in a side signal; inactive = no such curve, though single readings can be large or run the other way; the % refers to the signal ratio.
% is scaled to controls: 0 for no effect and ±100 for the full control effect.

Chain of Androgen receptor (Homo sapiens) (P10275 whole entry, looked up): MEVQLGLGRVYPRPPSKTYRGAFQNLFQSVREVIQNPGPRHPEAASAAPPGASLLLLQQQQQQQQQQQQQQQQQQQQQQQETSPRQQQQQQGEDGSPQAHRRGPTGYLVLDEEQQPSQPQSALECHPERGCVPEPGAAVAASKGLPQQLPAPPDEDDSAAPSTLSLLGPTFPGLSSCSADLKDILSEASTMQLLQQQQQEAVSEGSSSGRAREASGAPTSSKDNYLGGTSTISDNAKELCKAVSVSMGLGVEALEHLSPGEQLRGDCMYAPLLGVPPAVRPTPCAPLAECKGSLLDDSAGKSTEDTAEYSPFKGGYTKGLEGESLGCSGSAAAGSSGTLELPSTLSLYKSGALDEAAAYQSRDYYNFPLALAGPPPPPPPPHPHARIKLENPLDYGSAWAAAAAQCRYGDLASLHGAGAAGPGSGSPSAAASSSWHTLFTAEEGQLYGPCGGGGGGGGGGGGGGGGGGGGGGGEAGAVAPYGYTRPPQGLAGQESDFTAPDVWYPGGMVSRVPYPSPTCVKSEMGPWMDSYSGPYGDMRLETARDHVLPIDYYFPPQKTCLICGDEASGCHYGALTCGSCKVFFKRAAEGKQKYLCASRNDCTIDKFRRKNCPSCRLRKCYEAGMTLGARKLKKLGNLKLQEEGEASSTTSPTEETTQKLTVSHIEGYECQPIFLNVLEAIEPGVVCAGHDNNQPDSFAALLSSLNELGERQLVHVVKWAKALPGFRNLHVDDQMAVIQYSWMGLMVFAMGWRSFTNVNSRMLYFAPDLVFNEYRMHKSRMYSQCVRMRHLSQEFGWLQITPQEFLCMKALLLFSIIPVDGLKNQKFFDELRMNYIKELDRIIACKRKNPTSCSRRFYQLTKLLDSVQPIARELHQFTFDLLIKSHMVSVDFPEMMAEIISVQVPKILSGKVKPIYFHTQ

The assay concerns the target Androgen receptor (Homo sapiens) (UniProt P10275). As to the kind of experiment: qHTS assay for small molecule agonists of androgen receptor signaling (AID 588515). The note with it: AR-UAS-bla HEK293, beta-lactamase ratio, agonist 16 h; stronger effect = higher value. The text has this: NIH Chemical Genomics Center [NCGC] U.S. Environmental Protection Agency [EPA] National Institutes of Environmental Health Sciences [NIEHS] National Toxicology Program [NTP] NCGC Assay Overview Androgen receptor (AR), located at chromosome Xq11-12, is an important member of nuclear hormone receptors. AR signaling plays a critical role in AR-dependent prostate cancer and other androgen related diseases. Considerable attention has been given in the past decades to the possibility of some of environmental chemicals which may contribute the endocrine disruption. Therefore, it is important to understand the effect of environmental chemicals in AR signaling pathway.
NCGC Assay Protocol Summary Using a beta-lactamase reporter-gene under control of the AR response element, a cell-based assay [GeneBLAzer AR-UAS-bla-GripTite assay developed by Invitrogen] was used to measure AR ligands signaling. AR-UAS-bla-GripTite HEK 293 cells were used with assay medium containing 10% dialyzed FBS, 0.1 mM NEAA and 1 mM sodium pyruvate. The assay was performed in clear bottom black Greiner 1536-well plates. R1881, a synthetic androgen agonist, was used as a positive control in the screen. Library compounds were measured for their ability to stimulate the reporter gene activity. Compounds were screened in a titration series in 1536-well format. The fluorescence intensity (405 nm excitation, 460/530 nm emission) was measured using an EnVision plate reader. Data was normalized relative to R1881 control (30 nM, 100%), and DMSO only wells (basal, 0%). Concentration-response titration points for each compound were fitted to the Hill equation yielding concentrations of half-maximal stimulation (EC50) and maximal response (efficacy) values. qHTS protocol for AR beta-lactamase assay in agonist mode [Step] [Parameter] [Value] [Description] 1. Reagent; 6 uL; 2000 cells/well 2. Incubation; 37 C for 5 hrs 3. Compounds; 23 nL; 0.59 nM to 92 uM 4. Controls (R1881); 23 nL, - Dose response, start 3.83uM, 1:3 dilutions with duplicates in one column - Final concentrations of 30 and 20nM in two columns 5. Incubation; 37 C for 16 hrs 6. Detection reagent; 1 uL of CCF4-dye 7. Incubation; RT for 2 hrs 8. Detection; Fluorescence; Envision plate reader
As to `Brc1ccccc1`, the activation is 9.26% and -0.282%.

Regarding `C=C(Cl)Cl`, the activation was 2.29%.

Consider `c1ccc(-c2ccccc2)cc1`, for which the activation is -1.76% and -0.536%.

With `c1ccc2c(c1)CCCC2`, the activation is -2.87%.

As for `CC(COc1ccc(Oc2ccccc2)cc1)Oc1ccccn1` (stereo not drawn), the activation is -2.33%.

Regarding `S=C=Nc1cccc2ccccc12`, the activation was -5.44%.

Regarding `Clc1cccc(C(Cl)(Cl)Cl)n1`, the activation is -4.18%.

Consider `[O-][Br+2]([O-])O`, for which the activation is 4.89% and 1.1%.

With `CCC(=O)Nc1ccc(Cl)c(Cl)c1`, the activation was 16.4%.

For `O=S1OCC2C(CO1)C1(Cl)C(Cl)=C(Cl)C2(Cl)C1(Cl)Cl` (stereo not drawn), the activation is -11.1%.

Turning to `Clc1ccc2ccccc2c1`, the activation was 11.2%.

As to `CCc1cccc(CC)c1N(COC)C(=O)CCl`, the activation is -10.2% and -10.1%.

With `O=C(Cl)/C=C/C(=O)Cl`, the activation was 8.8%.

Turning to `O=NN(CCO)CCO`, the activation is 14%.

`CC(C)(C)OO`: the activation was -8.84%.

Regarding `Cc1ccc2ccccc2c1`, the activation is 23%.

Consider `CCSC(=O)Cl`, for which the activation was 5.7%.

Take `Nc1ccccc1Cl`: the activation was 9.37%.

Regarding `COC1=CC(=O)OC(CCc2ccccc2)C1` (stereo not drawn), the activation was -22.1%.

In the case of `O=C(O)COc1cc(Cl)c(Cl)cc1Cl`, the activation was -1.88%.

Turning to `C=CCOC(C)=O`, the activation was -7.35%.

Turning to `CCS(=O)CCSP(=O)(OC)OC` (stereo not drawn), the activation was 7.09%.

For `CCN(CC)c1ccccc1`, the activation was 12.2%.
